High-throughput results (PubChem BioAssay)
p53null 39C kill = kills p53 null cells at the nonpermissive temperature; Potency, µM (series often up to 46.1 µM), inactives show at the highest dose activity, negative = cell killing, hits mostly cytotoxic; AID 904; 0.97% of 55,000 active; H1299 p53-null (neo) cells, 39C, ATPlite viability, 24 h;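 note: 0% = DMSO only and -100% = full killing by 100 µM tamoxifen; nearly all actives have a fitted effect of over 50% in size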
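Cells seeded at 600/well, 37C overnight. Compound added (up to 46 uM), plates shifted to 39C for 24 hr. ATPlite added, luminescence read after 20 min at room temperature.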
PMP22 txn = modulators of PMP22 gene transcription in S16 Schwann cells. S16 Pmp22-F2sN Schwann cells, FLuc/NLuc coincidence luminescence, 24 h. 2% of 43,000 active. Potency, µM (highest dose often 57.5 µM), for the others: at the top dose activity change, negative = inhibition, most hits filed as inhibitors; active = clear falling dose curves in both reporters; inconclusive = both reporters move, but less clearly or upward; inactive = either reporter flat; the % is the NLuc reporter signal
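Reporter cells (S16 Pmp22-F2sN, 500–1,000 per well) exposed to compounds for 24 h, 37C, 5% CO2; lysis with FLuc read after 10 min, then Stop&Glo and NLuc read after 10 min.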
S16 F2sN tox = cytotoxicity in S16 Pmp22-F2sN Schwann cells | 0.48% of 43,000 active | S16 Pmp22-F2sN Schwann cells (luciferase reporters placed in the Pmp22 gene) viability, CellTiter-Glo, 24 h | AID 1508642 | Potency, µM (doses to about 57.5 µM), inactives show at the top dose activity change, negative = cytotoxicity, hits mostly cytotoxic; note: nearly all actives have a fitted effect of over 65% in size
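Seed 500-1,000 S16 Pmp22-F2sN cells per well in phenol-red-free DMEM with 10% heat-inactivated FBS; pin-add 23 nL compound; incubate 24 h at 37C; add CellTiter-Glo, wait 15 min protected from light; read luminescence.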
pS6 MEF inh = inhibitors of mTORC1 signaling in Tsc2-/- p53-/- MEF cells. Tsc2-/- p53-/- MEF, phospho-rpS6 immunofluorescence/PI, 24 h. AID 493208. Potency, µM (titrated, usually from 38.3 µM), inactives show at the highest dose activity change, negative = inhibition, usual class: inhibitors. 0.78% of 44,000 active;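 note: plate controls were DMSO for no effect and rapamycin for full effect; nearly all actives have a fitted effect of over 50% in size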
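Cell-based qHTS: Tsc2-/- p53-/- MEF, 24 h cpd, 37 °C; fix/perm, anti-phospho-S6 Alexa-488 + PI; Acumen 488 nm scan; pS6/PI ratio, % positive cells; rapamycin 7.5 nM = inhibition ref; PI count = viability.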
SKOV3 invasion = ovarian cancer metastasis inhibition, 3D TME model. Potency, µM (top dose mostly 45.8 µM), for inactives: at the highest dose activity change, negative = inhibition, hits mostly inhibitors. SKOV3ip1-GFP adhesion/invasion on 3D omental model, fluorescence. 0.1% of 46,000 active. AID 1963576;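 note: plate controls were DMSO wells for no effect and tomatine positive control wells for full effect; nearly all actives have a fitted effect of over 65% in size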
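Adhesion/invasion was scored as fixed GFP-labeled SKOV3ip1 cell counts (488/509 nm), normalized to DMSO and tomatine controls. Cancer cells in serum-free medium, with four compound doses (0.36-46 umol/L), sat 2 hr at RT then 16 hr at 37 C on a 48 hr fibroblast/mesothelial/ECM culture.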
p53null 32C tox = p53 null cell cytotoxicity, permissive temperature | AID 903 | 0.62% of 55,000 active | Potency, µM (doses to about 46.1 µM), inactives show at the highest dose activity change, negative = cytotoxicity, actives largely listed as cytotoxic | H1299-neo p53 null cells, ATP luminescence, 24 h, 32C;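 note: 0% = DMSO only and -100% = full killing by 100 µM tamoxifen; nearly all actives have a fitted effect of over 55% in size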
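H1299-neo (p53 null) cells, 600/well, treated 24 h at 32C with compound up to 46 uM; ATPlite luminescence viability, normalized to DMSO and 100 uM tamoxifen; AC50 by Hill fit.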
* marks the source's active call; other numbers are inactive results; i = inactive; ? = inconclusive; . = not tested or not shown; [ ] = another dose, or the depositor's remark. This is a sample that favours compounds with a hit; in the whole collection about 3.1% have one here. Unless noted, calls come from the whole dose curve; as a rule, active = well fitted curve in the direction sought with a large enough effect; inconclusive = small, poorly fitted or top-dose-only effect, or another doubt; inactive = no such curve, though single readings can be large; an effect the other way counts as inactive or inconclusive. Unless noted, % is set by controls: 0 for no effect and ±100 for the full control effect; potency is the fitted concentration of half-maximal effect.

SMILES	p53null 39C kill	PMP22 txn	S16 F2sN tox	pS6 MEF inh	SKOV3 invasion	p53null 32C tox
Clc1cccc(-n2ncc3c(NC4CCCCCC4)ncnc32)c1	?	?	?	-7.2%	?	-8.0%
Cc1ccc(NC(=O)CSc2[nH]c(=O)ncc2C)cc1	12.6µM*	4.1%	-2.5%	3.3%	-0.3%	11.2µM*
O=C(Nc1ccccc1F)c1nc(S(=O)(=O)Cc2ccccc2F)ncc1Cl	?	?	6.31µM*	1.17µM*	3.16µM*	-11.2%
O=S(=O)(c1cccc(C(F)(F)F)c1)n1c(/C=C/c2ccccc2)nc2ccccc21	?	?	?	-0.9%	-16.0%	15.8µM*
Cc1ccc(-n2ncc3c(NC4CCCC4)ncnc32)cc1	?	0.5%	-15.6%	4.9%	0.5%	7.94µM*
O=C(NCCCN1CCN(c2cccc(Cl)c2)CC1)c1cnn(-c2ccc(F)cc2)c1-n1cccc1	22.4µM*	?	-18.3%	?	i	13.1%
CCc1c(C)sc2c1CCN(Cc1ccccc1)C2c1ccccc1 (centres undefined)	8.4%	5.75µM*	?	4.4%	11.1%	39.0%
CC1=Nc2cc(C(=O)NCCc3ccc(Cl)cc3)ccc2Sc2ccc(C)cc21	29.3%	9.46µM*	?	-16.0%	-4.3%	11.2%
Cc1ccc(C(=O)Nc2ccc3nc(SCC(=O)N4CCc5ccccc54)sc3c2)cc1	-10.8%	-41.7%	4.9%	-6.3%	i	-14.4%
Cc1ccc(Cn2c(=O)n(CC3CCC(C(=O)N4CCOCC4)CC3)c(=O)c3sccc32)cc1 (centres undefined)	9.6%	8.6%	3.9%	2.6%	-8.5%	-5.5%
Cc1cc(Nc2nc(N[C@@H](C)c3ccc(F)cc3)c(C#N)cc2F)n[nH]1	.	.	.	.	5.8%	.
COc1ccc2cc(CNc3ccc(C)cc3)c(=O)n(CC(=O)Nc3ccc(C)cc3Cl)c2c1	-10.7%	?	-1.3%	-5.3%	36.8%	0.7%
COc1nc(C)cnc1NS(=O)(=O)c1cccnc1-c1ccc(-c2nnco2)cc1	.	.	.	.	-3.3%	.
Cc1c(Cl)cccc1NC(=O)Cn1cc(C(=O)C2CCCCC2)c2ccccc21	?	10µM*	?	-22.8%	?	13.7%
Oc1ccc(NCc2ccccc2OCc2ccc(Cl)cc2)cc1	?	?	20µM*	?	i	-26.0%
COc1ccc(CC(=O)Nc2sc3c(c2C(=O)Nc2ccccc2)CCCCC3)cc1	?	?	?	4.65µM*	i	-8.5%
COc1ccc(Nc2ncc(C(=O)N3CCN(c4ccc(OC)cc4)CC3)c3ccccc23)cc1	4.5%	?	-8.2%	-8.9%	i	11.1%
Cc1ccc(C)c(N2CCN(CCCNC(=O)C3COc4ccccc4C3)CC2)c1 (centres undefined)	7.8%	?	?	11.7µM*	-24.4%	8.9%
C=CCNc1c(O)cc2c(O)c1C[C@@H](C)C[C@H](OC)[C@@H](O)[C@@H](C)C=C(C)[C@H](OC(N)=O)[C@@H](OC)C=CC=C(C)C(=O)N2	.	.	.	.	20.4%	.
CCOC(=O)c1[nH]c2ccccc2c1NC(=O)c1ccccc1OC	15.8µM*	?	?	1.6%	?	7.2%
CCOc1cc2ncc(C#N)c(Nc3ccc(OCc4ccccn4)c(Cl)c3)c2cc1NC(=O)C=CCN(C)C	.	.	.	.	-10.3%	.
O=C(/C=C/Nc1ccccc1C(=O)O)c1cccs1	.	.	.	.	.	35.5µM*
CC1CCCN(CCCNC(=O)c2cc3c(Cl)nc4ccccc4c3s2)C1 (centres undefined)	-28.8%	?	?	18.5µM*	-6.1%	2.2%
CSc1ccc(CCNC(=O)C(C)n2nc(C)c3sc4ccccc4c3c2=O)cc1 (centres undefined)	12.6µM*	2.8%	3.8%	0.521µM*	5.4%	?
Cc1ccc(/C=C/c2nc3ccccc3[nH]2)cc1	1.58µM*	?	15.8µM*	14.1%	?	0.398µM*
SMILES	p53null 39C kill	PMP22 txn	S16 F2sN tox	pS6 MEF inh	SKOV3 invasion	p53null 32C tox
CCS(=O)(=O)c1oc(-c2ccc(F)cc2)nc1S(=O)(=O)c1ccc(Br)cc1	?	3.03µM*	2.82µM*	2.61µM*	?	49.3%
Cc1ccc(C)c(Nc2nn3c(=O)c4cc5c(cc4nc3s2)OCO5)c1	-15.8%	-44.3%	-2.1%	-1.5%	3.6%	-9.3%
O=C(O)[C@H]1O[C@H](Oc2cc3oc(-c4ccccc4)cc(=O)c3c(O)c2O)[C@H](O)[C@@H](O)[C@H]1O	.	.	.	.	3.4%	.
Cc1ccc(NC(=O)CSc2c3c(nc4ccccc24)CCCC3)cc1F	22.4µM*	?	-18.4%	-13.4%	-22.6%	72.7%
COc1ccc(/C=C/C(=O)Nc2ccc3nc(N4CCCCC4)cc(C)c3c2)cc1OC	-2.7%	?	?	?	?	-7.0%
CCOc1cc(C2c3c(-c4ccccc4O)n[nH]c3C(=O)N2CCc2ccccc2)ccc1O (centres undefined)	42.3%	?	-23.6%	6.2%	-10.1%	51.9%
CCN(CC)CCCNc1sc(S(=O)(=O)c2ccccc2)nc1S(=O)(=O)c1ccc(Cl)cc1	?	?	?	9.27µM*	?	2.5%
Cc1ccc(C2c3c(-c4cc(C)ccc4O)n[nH]c3C(=O)N2Cc2ccco2)cc1 (centres undefined)	?	?	?	?	?	17.8µM*
CCC(=O)NCCc1nc2cc(NC(=O)c3cccc(Br)c3)ccc2n1C	10µM*	0.8%	-14.7%	-11.3%	1.7%	12.6µM*
CC[C@H](Nc1ncnc2nc[nH]c12)c1nc2cccc(F)c2c(=O)n1-c1ccccc1	.	.	.	.	-12.4%	.
COc1ccc2c(c1)Cc1sc(NC(=O)c3cccc(Cl)c3)nc1-2	5.1%	-27.5%	?	-9.0%	1.0%	15.8µM*
N#C[C@H]1C[C@H]2C[C@@H]2N1C(=O)[C@@H](N)C12CC3CC(CC(O)(C3)C1)C2	.	.	.	.	0.7%	.
Cc1ccccc1OC(=O)c1cc(-c2ccc3c(c2)OCCO3)on1	?	2.7%	-1.0%	2.4%	5.4%	?
CSc1cccc(Nc2ncc3cc(-c4c(Cl)cccc4Cl)c(=O)n(C)c3n2)c1	.	.	.	.	-5.8%	.
CN[C@@H]1C[C@H]2O[C@@](C)([C@H]1OC)n1c3ccccc3c3c4c(c5c6ccccc6n2c5c31)C(=O)N[C@H]4O	.	.	.	.	-19.2%	.
COc1cc(NC(=O)c2cc(-c3ccc(Cl)c(Cl)c3)on2)cc(OC)c1OC	25.1µM*	.	.	-17.1%	?	?
